Measured values taken from ChEMBL document CHEMBL1157539, “Thousands of chemical starting points for antimalarial lead identification” (Nature, 2010).

test system: Plasmodium falciparum; assay: GSK_TCMDC: Inhibition of Plasmodium falciparum 3D7 in whole red blood cells, using parasite LDH activity as an index of growth. Test compounds present at 2uM; format: functional

`CC(=O)c1ccc(-c2cccc3c(CC(=O)Nc4ccc5nccc(N6CCN(C)CC6)c5c4)cccc23)cc1` and `Cc1cc(NC(=O)Nc2ccc3nccc(N4CCN(C)CC4)c3c2)ccc1Br` are the same in Inhibition: 100% for the first, 100% for the second.

`O=C(Nc1ccccc1)N(Cc1cccc(-c2ccc(CNCc3ccc4c(c3)OCO4)cc2)c1)C1CCN(Cc2ccccc2)CC1.O=C(O)C(F)(F)F` and `CS(=O)(=O)c1ccc(CNCc2ccc(-c3ccc(-c4nc5cc(F)ccc5[nH]4)s3)cc2)cc1.O=C(O)C(F)(F)F` are the same in Inhibition: 100% for the first, 100% for the second.

Compared with `Cc1cc(CNCCCCCCCNCc2ccc(-c3ccccc3)cc2)ccc1O`, `COc1ccc(-c2ccc3c(-c4cccc(S(C)(=O)=O)c4)cnc(N)c3c2)cc1` is lower in Inhibition: 97% for the first, 89% for the second.

Compared with `O=C1NC(=S)N/C1=C/C=C/c1ccc([N+](=O)[O-])o1`, `COc1cccc2sc(N3CCN(C(=O)c4ccc([N+](=O)[O-])o4)CC3)nc12` is higher in Inhibition: 82% for the first, 95% for the second.

Compared with `CCCCN1CCN(CCCNc2c3ccccc3nc3ccccc23)CC1.Cl`, `c1ccc2c(NCCc3c[nH]cn3)c3ccccc3nc2c1` is lower in Inhibition: 100% for the first, 91% for the second.

First: COc1ccc(C2SCC(=O)N2CCc2ccc(OC)c(OC)c2)cc1 (centres undefined)
Second: CCCC(C(=O)OCCN(CC)CC)(c1ccc(Cl)cc1)c1ccc(Cl)cc1.Cl
The Inhibition of the first is higher: 96% for the first, 91% for the second.

Going from `Cl.c1cc(CNC2Cc3ccccc3C2)cc(-c2cnc(N3CCNCC3)nc2)c1` to `Oc1cc(Nc2ccnc3cc(-c4cccc(CN5CCOCC5)c4)ccc23)c(F)cc1Cl`, the Inhibition rises from 93% to 100%.
